# FPRL1 binder: ligands of human FPRL1, also counter-screen for FPR ligands; FPRL1-expressing cells, fluorescent ligand binding inhibition, flow cytometry; inhibition, % (test concentration not listed); 24,000 tested, 0.3% active;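 also: 0% = buffer alone and 100% = receptor blocker peptide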
# VLA-4 antagonist: blocks LDV-FITC ligand binding to Mn2+-activated human VLA-4 integrin; Jurkat cells, LDV-FITC binding with Mn2+, flow cytometry; 100% = Mn2+-driven binding gain fully reversed; inhibition, % at 10 µM (by protocol); 24,000 tested, 0.2% active; AID 529;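 active = inhibition above 50%; inconclusive = compound itself fluorescent, judged against control cell fluorescence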;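 also: 0% = Mn2+ stimulated cells lacking compound and 100% = ligand binding without Mn2+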
# FPR ligand: binds the human formylpeptide receptor FPR; 24,000 tested, 0.74% active; P21462; FPR-expressing cells, fluorescent ligand binding, flow cytometry; AID 440; inhibition, % (no concentration beside the values);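 also: 0% = buffer wells and 100% = receptor blocker peptide wells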
# Target sequence (P21462 whole entry, looked up): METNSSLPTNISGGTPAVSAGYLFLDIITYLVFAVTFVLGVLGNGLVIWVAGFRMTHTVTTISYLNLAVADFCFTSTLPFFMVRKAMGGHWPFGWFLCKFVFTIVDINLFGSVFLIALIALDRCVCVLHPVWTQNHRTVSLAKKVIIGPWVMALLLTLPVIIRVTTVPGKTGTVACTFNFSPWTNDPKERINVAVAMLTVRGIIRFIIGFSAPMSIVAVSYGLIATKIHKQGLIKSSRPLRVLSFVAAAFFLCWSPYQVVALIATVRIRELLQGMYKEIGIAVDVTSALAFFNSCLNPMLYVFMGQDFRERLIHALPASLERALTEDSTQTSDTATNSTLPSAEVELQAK
# Autofluor Jurkat: autofluorescence counter-screen for VLA-4 integrin assays | Jurkat cells, compound autofluorescence, flow cytometry; active compounds read high; 1 = vehicle-only cell background | fluorescence ratio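 (tested at 10 µM compound in the well)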 | AID 576 | 24,000 tested, 0.61% active;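 active = fluorescence ratio above 2.44, which is 1 plus 3 SD of all ratios; inconclusive = signal too bright to measure linearly, ratio around 10 or more; inactive = fluorescence ratio below 2.44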;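 also: green fluorescence of cells measured with 488 nm excitation and 530 nm emission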
# Prostate diff: promotes differentiation of LNCaP prostate cells; flow cytometry side scatter, 4 d; side scatter shift, % at 10 µM; 24,000 tested, 0.56% active; AID 795;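 active = side scatter shift above 30%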;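 also: androgen-responsive LNCaP prostate cancer cells in charcoal-stripped serum medium; percent of cells past a gate set so DMSO wells show 10% shift; higher shift means more granular cells and more differentiation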
# VLA-4 agonist: allosterically activates the human VLA-4 integrin; P13612; 24,000 tested, under 10 active; AID 528; Jurkat cells, LDV-FITC binding, flow cytometry; activation, % at 10 µM (by protocol);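 active = fluorescent ligand binding to cells raised by more than 40% of the manganese-induced maximum; inconclusive = compound's own fluorescence above 85% of the ligand control signal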;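 also: 0% = ligand binding without compound and 100% = manganese-stimulated maximal binding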
# The depositor's hits bear a star; ? = inconclusive; nt = not tested or not shown. A selection: hits, their analogues and other compounds. The true share with any hit is near 2.4%. Rule as the data show it, unless noted: active = inhibition above about 30%; inconclusive = no clear call, values can overlap the other calls; inactive = below that.
SMILES,FPRL1 binder,VLA-4 antagonist,FPR ligand,Autofluor Jurkat,Prostate diff,VLA-4 agonist
c1ccc(CCNc2nc3ccccc3n3nnnc23)cc1,-6.3,?,1.0,9.24*,4.0,?
O=C(NC1CCCC1)C1CC1c1ccccc1 (stereo unspecified),45.8*,-4.5,25.6,1.06,5.0,-3.5
O=C(Nc1ccc2c(c1)OCO2)C1CCN(Cc2cnn(-c3ccccc3)c2-n2cccc2)CC1,2.2,17.0,4.6,1.11,6.0,-6.0
COc1ccc2cnn(-c3ccccc3)c(=O)c2c1OC,45.3*,-29.5,35.9*,1.02,16.0,-2.5
N=c1n(CCN2CCCCC2)c2ccccc2n1CC(O)COc1ccccc1 (stereo unspecified),7.2,-12.0,8.1,1.11,64.0*,2.0
COc1cc(NC(=O)c2nccnc2C(=O)O)cc(OC)c1,-3.6,1.3,-2.4,1.14,5.0,1.7
CCN1CCCC1CNC(=O)c1cc2c(C)nc3ccccc3c2o1 (stereo unspecified),3.5,-22.0,1.9,0.77,15.0,19.0
Cc1cc(NC(=O)CSc2nnc(Cn3c(=O)sc4ccccc43)n2-c2ccccc2C)no1,15.8,5.0,36.2*,1,29.0,-2.0
Cc1cccc(NC(=O)c2cc(NC(=O)c3ccco3)ccc2Cl)n1,0.6,-17.0,-4.5,1.04,7.0,-1.0
Cc1nnc(SCC(C)C)[nH]c1=O,0.3,?,-3.5,1.13,14.0,?
COc1ccc(NC(=O)C2CCCN(S(=O)(=O)c3cccc4cccnc34)C2)c(OC)c1 (stereo unspecified),-2.7,12.0,1.7,1.08,12.0,-5.0
Cc1cccc2cc(CN(Cc3nnnn3Cc3ccco3)C3CCCC3)c3nnnn3c12,6.4,15.0,-5.5,1.07,6.0,-24.5
CCOC(=O)Cn1c(=O)oc2cc(S(=O)(=O)Nc3cc(OCC)ccc3OCC)ccc21,-6.0,?,-6.4,1.44,6.0,?
CCOC(=O)c1c(NC(=O)C2C3CCC(O3)C2C(=O)O)sc(C)c1-c1ccc(C)cc1 (stereo unspecified),-3.7,nt,46.4*,nt,nt,nt
COc1ccc(C(=O)O)cc1Nc1cc(C)nc2ncnn12,0.3,-14.0,-3.7,1.04,13.0,1.0
COc1cccc(NC(=O)CCSc2nnc3scc(-c4ccccc4)n23)c1,-9.6,-6.0,11.4,1.06,1.0,-3.0
CCCc1[nH]nc2c1C(c1cccc(OC(=O)c3ccco3)c1)C(C#N)=C(N)O2 (stereo unspecified),2.6,11.0,-4.6,1.12,7.0,-4.3
O=C(NCc1ccc(Cl)cc1)C1CCCN(S(=O)(=O)c2cnc[nH]2)C1 (stereo unspecified),0.9,-10.0,1.0,0.97,11.0,-1.0
O=C(NCCCN1CCN(c2ccc(F)cc2)CC1)c1cccc(N2CCCC2=O)c1,30.9*,-2.0,-1.6,1.06,7.0,-5.0
Cc1ccc2nc(NC(=O)C3CCCN(S(=O)(=O)c4cccc5nonc45)C3)sc2c1 (stereo unspecified),-3.3,?,-2.7,3.08*,5.0,?
O=C1C2CCCN2C(c2ccc(Cl)cc2)N1c1nccs1 (stereo unspecified),-0.7,-12.0,-2.7,1.09,7.0,3.0
CCOC(=O)Nc1cc(OCC)c(NC(=O)C2CC2)cc1OCC,-3.2,-18.5,-4.0,1.06,4.0,0.5
COc1ccc(Cc2n[nH]c(=O)c3ccccc23)cc1OC,-4.6,-14.0,6.3,0.98,nt,5.0
CCOc1ccccc1NC(=O)Cn1nnc(C(=O)Nc2ccccc2Cl)c1N,-1.1,?,-4.7,1.13,10.0,?
COc1ccc(-c2noc(CCC(=O)NCCCN3CCC(Cc4ccccc4)CC3)n2)cc1,1.5,8.7,-2.8,1.16,32.0*,-3.3
SMILES,FPRL1 binder,VLA-4 antagonist,FPR ligand,Autofluor Jurkat,Prostate diff,VLA-4 agonist
CCOC(=O)Nc1ccc(OC)cc1S(=O)(=O)N1CCCCC1,51.3*,-6.5,62.7*,1.05,14.0,-4.0
COc1ccc(C)cc1NC(=O)C1CCCCC1C(=O)O (stereo unspecified),26.1,nt,32.5*,nt,nt,nt
Cc1nc2c(C#N)c[nH]n2c(=O)c1Cc1ccccc1,-6.8,nt,39.7*,nt,nt,nt
C=CCn1c(NC(=O)c2ccccc2)c(C#N)c2nc3ccccc3nc21,32.3*,nt,?,nt,nt,nt
CC1Cc2ccccc2N1C(=O)C1CCCN(S(=O)(=O)c2cccc3cccnc23)C1 (stereo unspecified),-11.9,?,-5.6,3.6*,8.0,?
O=C(C1=C(O)C(=O)N(CCCN2CCOCC2)C1c1ccccn1)c1cccs1 (stereo unspecified),-6.9,nt,-2.2,nt,nt,nt
Cc1cc(O)c(NC(=O)c2ccc(Br)o2)cc1C,2.9,4.5,-0.4,1.28,11.0,-3.0
O=C(NCc1cccnc1)C1CC(c2ccc(F)cc2)=NO1 (stereo unspecified),3.5,-5.0,-2.7,1.04,3.0,-5.0
CCC(NC(=O)Nc1cc(OC)c(OC)c(OC)c1)(C(F)(F)F)C(F)(F)F,55.2*,-25.0,45.4*,0.99,12.0,1.0
Cc1nc2c(C#N)c(C)[nH]n2c(=O)c1Cc1ccccc1,2.3,nt,32.3*,nt,nt,nt
O=C(NCC12CC3CC(CC(C3)C1)C2)c1nn2c(c1Cl)NC(c1ccco1)CC2C(F)(F)F (stereo unspecified),-1.5,55.0*,-6.9,1.16,25.0,8.0
CC(C)OCCCNC(=O)Cn1nc(-c2ccccc2)ccc1=O,6.1,-9.0,-9.1,1.05,4.0,3.0
O=C(NCCCN1CCCC1)c1cccc(N2CCCC2=O)c1,-0.6,19.0,-0.5,0.97,2.0,3.0
Cc1oc(-c2cccc(Cl)c2)nc1CN1CCC(C(=O)N2CCN(c3ccccc3F)CC2)CC1,-0.4,18.0,0.5,1.16,34.0*,-7.0
CC(=O)C(Sc1nc(-c2ccco2)nc2c1c(=O)n(C)c(=O)n2C)C(=O)N(C)C (stereo unspecified),-3.2,-8.0,-2.2,1,6.0,0.0
Cc1ccccc1NC(=O)CN1C(=O)COc2ccc(Cl)cc21,1.5,11.0,3.5,1.01,3.0,-9.0
C=CCn1c(/N=C/c2ccc(N(C)C)cc2)nc2ccccc21,?,?,?,4.76*,2.0,?
O=C(C1=C(O)C(=O)N(CCN2CCOCC2)C1c1ccccc1)c1cccs1 (stereo unspecified),28.4,nt,44.2*,nt,nt,nt
C=CCOc1ccc(C2C(C(=O)c3cccs3)=C(O)C(=O)N2c2nnc(C)s2)cc1 (stereo unspecified),20.9,nt,43.0*,nt,nt,nt
Cc1cc(O)c(-c2cc(C(=O)Nc3ccc(S(=O)(=O)N4CCOCC4)cc3)[nH]n2)cc1C,2.4,56.0*,-1.7,1.14,27.0,-24.0
O=c1cc(N2CCc3ccccc32)[nH]c(=O)n1Cc1ccc(F)cc1,-8.9,-22.0,42.8*,1.02,7.0,7.0
COc1ccc2c(c1)C(=O)N(c1ccccc1OC)C(=O)C2,-2.2,?,-3.4,6.29*,9.0,?
CCN(CC)S(=O)(=O)c1ccc(NC(=O)Cn2cnc3ccccc3c2=O)cc1,1.1,-5.0,0.2,1,14.0,-3.0

# Assay outcomes from PubChem.
